Among all 310,000 compounds or so, about 14,000 (4.5%) showed an effect of 50% or more. The effect is printed as a negative number. The list comes from a sample in which strong results are over-represented; it also holds similar structures and randomly drawn compounds.
These molecules were tested against human ether-à-go-go-related gene (hERG) potassium channel (human, UniProt Q12809) (assay: primary screen, population patch clamp on CHO cells stably expressing hERG; higher = less effect of the substance).
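Note: peak tail current of the secondary pulse compared with the same well before compound.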

human ether-à-go-go-related gene (hERG) potassium channel, sequence (Q12809 whole entry, looked up): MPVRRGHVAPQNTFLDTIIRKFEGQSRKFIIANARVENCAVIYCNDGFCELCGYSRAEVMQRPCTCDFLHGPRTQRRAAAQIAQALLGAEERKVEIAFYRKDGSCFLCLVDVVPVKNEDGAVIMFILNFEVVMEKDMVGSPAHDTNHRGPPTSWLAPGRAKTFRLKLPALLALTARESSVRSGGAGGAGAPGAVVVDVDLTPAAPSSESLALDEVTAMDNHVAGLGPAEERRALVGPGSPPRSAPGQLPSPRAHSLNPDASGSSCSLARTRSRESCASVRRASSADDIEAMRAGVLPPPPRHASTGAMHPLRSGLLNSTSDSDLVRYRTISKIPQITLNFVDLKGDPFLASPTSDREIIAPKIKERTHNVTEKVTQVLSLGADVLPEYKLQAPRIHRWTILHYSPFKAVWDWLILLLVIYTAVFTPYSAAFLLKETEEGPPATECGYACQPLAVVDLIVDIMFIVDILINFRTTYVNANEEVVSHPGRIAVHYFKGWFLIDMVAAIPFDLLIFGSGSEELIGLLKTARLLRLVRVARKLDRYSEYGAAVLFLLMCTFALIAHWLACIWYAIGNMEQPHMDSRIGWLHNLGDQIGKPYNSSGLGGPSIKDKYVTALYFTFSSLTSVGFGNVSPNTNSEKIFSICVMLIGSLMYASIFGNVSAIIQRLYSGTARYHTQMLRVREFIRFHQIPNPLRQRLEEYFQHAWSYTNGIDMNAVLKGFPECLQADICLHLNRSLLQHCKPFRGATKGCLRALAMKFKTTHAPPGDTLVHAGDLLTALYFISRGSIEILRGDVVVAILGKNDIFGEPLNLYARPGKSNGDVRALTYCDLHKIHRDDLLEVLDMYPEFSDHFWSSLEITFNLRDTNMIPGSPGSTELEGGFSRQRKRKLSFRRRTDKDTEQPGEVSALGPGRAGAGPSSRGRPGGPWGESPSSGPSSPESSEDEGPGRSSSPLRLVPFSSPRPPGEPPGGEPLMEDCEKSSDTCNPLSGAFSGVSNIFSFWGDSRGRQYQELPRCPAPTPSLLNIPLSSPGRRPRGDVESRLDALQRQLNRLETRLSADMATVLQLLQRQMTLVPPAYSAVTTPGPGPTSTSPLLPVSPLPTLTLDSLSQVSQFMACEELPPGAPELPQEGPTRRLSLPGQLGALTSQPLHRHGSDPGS

Row | SMILES | hERG current change (%, negative = inhibition) at 10uM
1 | Cc1cc(N2CCOCC2)n2nc(C)c(-c3ccccc3)c2n1 | 9.17%
2 | OC(CN1CCN(c2ccccc2)CC1)Cn1c2ccccc2c2ccccc21 (centres unmarked) | 9.1%
3 | O=C(Nc1cccnc1)c1cc(F)c(F)cc1Cl | 19.7%
4 | COc1ccc(/C=N/n2c(=O)[nH]c3c([nH]c4ccc(F)cc43)c2=O)cc1CN1CCCCC1 | -19.1%
5 | CC1(C)CCCC(C)(C)N1CC(O)COCCOc1ccc(Br)cc1.Cl (centres unmarked) | -67.5%
6 | Cc1ccc(-n2ncc3c2CC(C)(C)CC3NC(=O)CCc2ccncc2)cc1 (centres unmarked) | -72.2%
7 | COc1ccc(CN2CCN(Cc3ccco3)CC2)cc1OC.O=C(O)C(=O)O | 1.22%
8 | CSc1ccc(CN2CCN(CC=C(C)C)C(CCO)C2)cc1 (centres unmarked) | -46.2%
9 | CCN(CC)c1ccc(NC(=O)CN2CCN(c3ccccc3F)CC2)cc1 | -5.61%
10 | CN(NC(=O)COc1ccccc1)C1=NS(=O)(=O)c2ccccc21 | 26.1%
11 | CCN(CC(=O)Nc1ccc2c(c1)OCCO2)C(=O)CSCC(=O)Nc1ccc(C)cc1 | -31.1%
12 | O=C1CCN(Cc2ccc(Br)cc2)CCN1CCO | -1.08%
13 | COc1cc(CC(=O)Oc2ccc3c(c2)OCO3)cc(OC)c1OC | -2.51%
14 | CCOC(=O)C1CCN(S(=O)(=O)c2cccc(-c3csc(C)n3)c2)CC1 | -53.5%
15 | CC(C)c1nc2oc3c(NCc4ccccn4)ncnc3c2c2c1COC(C)(C)C2 | 5.62%
16 | CC(CN1C(C)CCCC1C)OC(=O)c1cccc(F)c1.Cl (centres unmarked) | -13%
17 | O=C(CSc1nnc(-c2ccccc2Br)o1)N1CCN(C(=O)c2ccco2)CC1 | -40.9%
18 | C/C(=N\NC(=S)Nc1c(C)cccc1C)c1cc2ccccc2o1 | 15.1%
19 | O=C(NCCc1ccccc1)/C(=C\c1ccc([N+](=O)[O-])cc1)NC(=O)c1ccco1 | -80.7%
20 | Cc1ccc(/C=N/NC(=O)CSc2nnc(-c3ccccc3)n2-c2ccc(Cl)cc2)o1 | -21.8%
21 | Cc1ccc(C(=O)N/C(=C\c2cccs2)C(=O)NCCCN2CCOCC2)cc1 | -61.4%
22 | CCn1c(SCC(=O)Nc2ccc(C(C)=O)cc2)nc2nc3c(cc2c1=O)COC(C)(C)C3 | 13.8%
23 | COCCNC(=O)c1cccc(OC2CCN(Cc3cccc(SC)c3)CC2)c1 | -35.2%
24 | CCC(C)(C)n1nnnc1C(c1cc(OC)ccc1OC)N1CCC(C(N)=O)CC1 (centres unmarked) | -1.9%

Row | SMILES | hERG current change (%, negative = inhibition) at 10uM
25 | C(#Cc1ccccc1)CN1CCN(c2ccccn2)CC1.Cl | -8.88%
26 | CC(=O)c1ccc(N2CCN(C(=O)c3ccc4ccccc4n3)CC2)cc1 | -43.1%
27 | CCN(CC)S(=O)(=O)c1ccc(N2CCCC2)c(NC(=O)c2ccc(OC)cc2OC)c1 | -43%
28 | O=C(Cn1cnc([N+](=O)[O-])n1)N/N=C/c1ccccc1O | 14.4%
29 | NC1=NC(=O)C(CC(=O)c2ccc(Cl)cc2)S1 (centres unmarked) | 1.23%
30 | O=C(CS(=O)(=O)c1ccc(F)cc1)Nc1nccs1 | 9.06%
31 | O=C(CN1CC[n+]2c(-c3cccs3)csc21)c1ccc(Br)cc1.[Br-] | -45.9%
32 | CC(Sc1nncn1-c1ccccc1)C(=O)Nc1cccc([N+](=O)[O-])c1 (centres unmarked) | -17.2%
33 | c1ccc(CN2CCN(C(c3ccccc3)c3nnnn3Cc3ccccc3)CC2)cc1 (centres unmarked) | -64.7%
34 | COCCCNC(=O)c1cc(C(=O)c2ccccc2Br)c[nH]1 | 15.1%
35 | COc1ccc(CCNC(=O)COC(=O)COc2ccc(Cl)cc2)cc1OC | 7.05%
36 | CCc1cccc(CC)c1NC(=O)C1SC(=Nc2ccccc2C)C(c2nc3ccccc3s2)=C1N (centres unmarked) | 29.1%
37 | O=C(c1ccccc1F)N1CCN(c2ccccn2)CC1 | 4.54%
38 | Cc1cc(Nc2ccccc2C(=O)O)n(-c2ccc([N+](=O)[O-])cc2)n1 | 4.19%
39 | COCCNC(=S)N(Cc1cccnc1)Cc1ccc(OC)c(OC)c1.O=C(O)C(=O)O | 9.52%
40 | CCc1cc(CNC(=O)c2ccc(OC3CCN(CCc4ccccc4)CC3)cc2)on1 | -75.5%
41 | CCCNC(=O)C(Cc1cccc(OC)c1)NC(=O)c1ccc(C#N)cc1 (centres unmarked) | -7.8%
42 | COc1cccc(C2C(C(=O)c3cc4ccccc4o3)=C(O)C(=O)N2CCN(C)C)c1OC (centres unmarked) | 0.215%
43 | O=C(CNC(=S)N(Cc1ccccc1)Cc1cccnc1)NCCc1ccccc1 | -41.3%
44 | Cc1cc2nnc(SCC(=O)NCc3cccs3)n2c(N)n1 | -8.37%
45 | CCOC(=O)N1CCN(Cc2nc3ccc([N+](=O)[O-])cc3c(=O)n2-c2ccc(OC)cc2OC)CC1 | -46.1%
46 | Cn1c(N)c(C(=O)COC(=O)CCC2CCCC2)c(=O)n(C)c1=O | -43.3%
47 | O=C(c1cccc(F)c1)N1CCN(c2ccc([N+](=O)[O-])c3cccnc23)CC1 | -66.1%

— paper PMC4336329 (PLoS ONE, 2015)
